# Measured values from article PMC7862700, “An all-to-all approach to the identification of sequence-specific readers for epigenetic DNA modifications on cytosine”.
# How the values were obtained:
# Assay in all cases: DAPPL (digital affinity profiling via proximity ligation, sequencing); 10 mM Tris-HCl pH 7.5, 50 mM NaCl, 1 mM DTT, 4% glycerol, room temperature, 30 min; GST-TFs on glutathione beads, 16-mer random dsDNA library, 0.1% formaldehyde crosslink after washing; high values mean tight binding
# FEV = target: T1, FEV (Homo sapiens, UniProt Q99581 1-238); settings: protein: recombinant; tags: N-terminal GST; dsDNA, one strand shown
# T1 sequence: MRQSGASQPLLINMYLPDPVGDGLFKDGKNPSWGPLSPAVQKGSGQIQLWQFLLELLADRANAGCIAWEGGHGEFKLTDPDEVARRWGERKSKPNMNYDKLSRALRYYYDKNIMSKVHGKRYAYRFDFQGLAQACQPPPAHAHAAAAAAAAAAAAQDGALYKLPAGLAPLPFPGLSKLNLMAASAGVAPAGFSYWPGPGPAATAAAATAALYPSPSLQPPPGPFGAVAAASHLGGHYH
# Summary of the method: (§1)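 Pools of DNA-barcoded human transcription factors, expressed in yeast as GST fusions on glutathione beads and combined with a tag-only sample, were incubated with 200 nmole of a 16-mer random double-stranded DNA library. Incubation took 30 min at room temperature in Tris/NaCl/DTT/glycerol buffer and was followed by washing, 0.1% formaldehyde crosslinking, proximity ligation (BsaI/T4 ligase, 1 h, 37 °C), PCR amplification and sequencing on an Illumina NextSeq500. Binding signal is the ratio of a hexamer's read frequency for a factor to its frequency for the tag-only sample.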
# ETV5 = ETV5 (Homo sapiens, UniProt P41161 1-510); settings: protein: recombinant; tags: N-terminal GST; dsDNA, one strand shown
# ETV5, sequence (P41161 whole entry): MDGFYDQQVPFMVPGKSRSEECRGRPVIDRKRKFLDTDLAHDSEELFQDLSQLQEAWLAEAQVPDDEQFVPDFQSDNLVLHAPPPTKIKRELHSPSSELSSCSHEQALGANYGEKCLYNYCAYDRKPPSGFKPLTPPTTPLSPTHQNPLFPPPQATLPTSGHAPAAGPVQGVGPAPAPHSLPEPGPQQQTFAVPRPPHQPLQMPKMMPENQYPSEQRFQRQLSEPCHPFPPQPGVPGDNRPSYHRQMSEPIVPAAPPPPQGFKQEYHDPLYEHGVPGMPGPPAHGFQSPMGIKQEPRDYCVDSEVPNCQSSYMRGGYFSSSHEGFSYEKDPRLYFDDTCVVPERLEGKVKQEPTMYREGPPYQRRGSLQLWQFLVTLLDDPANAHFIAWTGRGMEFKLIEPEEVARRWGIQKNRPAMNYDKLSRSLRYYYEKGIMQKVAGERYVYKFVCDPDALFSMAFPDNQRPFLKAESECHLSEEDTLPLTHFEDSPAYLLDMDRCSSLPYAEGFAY
# Summary of the method: as §1
# HSF1 = HSF1 (Homo sapiens, UniProt Q00613 1-529); settings: protein: recombinant; tags: N-terminal GST; chain copies: 3; dsDNA, one strand shown
# HSF1, sequence (Q00613 whole entry): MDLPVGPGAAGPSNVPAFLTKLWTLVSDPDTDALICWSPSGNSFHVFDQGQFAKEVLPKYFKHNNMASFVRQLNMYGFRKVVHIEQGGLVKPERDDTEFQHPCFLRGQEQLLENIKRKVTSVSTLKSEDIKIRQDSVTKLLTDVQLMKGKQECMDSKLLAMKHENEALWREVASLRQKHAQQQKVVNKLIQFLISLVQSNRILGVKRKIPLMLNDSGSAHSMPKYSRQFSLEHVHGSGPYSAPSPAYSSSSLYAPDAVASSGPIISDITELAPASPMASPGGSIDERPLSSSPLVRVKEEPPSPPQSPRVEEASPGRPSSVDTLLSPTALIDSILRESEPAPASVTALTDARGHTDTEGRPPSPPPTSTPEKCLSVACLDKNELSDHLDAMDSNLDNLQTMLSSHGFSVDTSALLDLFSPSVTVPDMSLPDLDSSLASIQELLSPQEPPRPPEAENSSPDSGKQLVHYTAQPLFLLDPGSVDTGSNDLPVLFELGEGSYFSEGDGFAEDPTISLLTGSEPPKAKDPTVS
# Summary of the method: as §1
# SPIC = target: T2, SPIC (Homo sapiens, UniProt Q8N5J4 1-248); settings: protein: recombinant; tags: N-terminal GST; dsDNA, one strand shown
# T2 sequence: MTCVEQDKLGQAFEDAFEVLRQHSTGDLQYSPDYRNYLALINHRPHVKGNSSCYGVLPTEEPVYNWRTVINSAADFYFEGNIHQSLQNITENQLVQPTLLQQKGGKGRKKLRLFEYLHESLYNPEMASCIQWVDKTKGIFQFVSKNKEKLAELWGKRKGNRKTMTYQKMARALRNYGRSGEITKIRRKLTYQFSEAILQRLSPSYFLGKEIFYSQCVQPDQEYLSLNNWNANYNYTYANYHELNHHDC
# Summary of the method: as §1
# ELF4 = ELF4 (Homo sapiens, UniProt Q99607 1-663); settings: protein: recombinant; tags: N-terminal GST; dsDNA, one strand shown
# ELF4, sequence (Q99607 whole entry): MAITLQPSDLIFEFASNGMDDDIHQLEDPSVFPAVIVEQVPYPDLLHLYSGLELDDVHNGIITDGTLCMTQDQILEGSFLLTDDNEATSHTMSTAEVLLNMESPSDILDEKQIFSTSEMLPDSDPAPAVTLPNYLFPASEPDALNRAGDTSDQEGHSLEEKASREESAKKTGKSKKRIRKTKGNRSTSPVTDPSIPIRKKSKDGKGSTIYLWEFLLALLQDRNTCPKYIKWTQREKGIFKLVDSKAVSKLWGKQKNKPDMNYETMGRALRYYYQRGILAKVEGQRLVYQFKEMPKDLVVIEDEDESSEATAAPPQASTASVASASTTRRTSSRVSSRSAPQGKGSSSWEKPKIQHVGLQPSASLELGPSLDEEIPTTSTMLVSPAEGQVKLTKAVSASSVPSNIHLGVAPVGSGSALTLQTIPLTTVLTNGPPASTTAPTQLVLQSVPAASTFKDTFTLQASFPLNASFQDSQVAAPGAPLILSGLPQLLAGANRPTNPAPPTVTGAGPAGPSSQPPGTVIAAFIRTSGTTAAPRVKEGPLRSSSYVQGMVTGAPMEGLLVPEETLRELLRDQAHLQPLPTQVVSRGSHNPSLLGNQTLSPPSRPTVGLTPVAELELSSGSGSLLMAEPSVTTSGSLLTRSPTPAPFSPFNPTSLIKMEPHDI
# Summary of the method: as §1
# ELK4 = target: T3, ELK4 (Homo sapiens, UniProt P28324-2 1-405); settings: protein: recombinant; tags: N-terminal GST; dsDNA, one strand shown
# T3 sequence: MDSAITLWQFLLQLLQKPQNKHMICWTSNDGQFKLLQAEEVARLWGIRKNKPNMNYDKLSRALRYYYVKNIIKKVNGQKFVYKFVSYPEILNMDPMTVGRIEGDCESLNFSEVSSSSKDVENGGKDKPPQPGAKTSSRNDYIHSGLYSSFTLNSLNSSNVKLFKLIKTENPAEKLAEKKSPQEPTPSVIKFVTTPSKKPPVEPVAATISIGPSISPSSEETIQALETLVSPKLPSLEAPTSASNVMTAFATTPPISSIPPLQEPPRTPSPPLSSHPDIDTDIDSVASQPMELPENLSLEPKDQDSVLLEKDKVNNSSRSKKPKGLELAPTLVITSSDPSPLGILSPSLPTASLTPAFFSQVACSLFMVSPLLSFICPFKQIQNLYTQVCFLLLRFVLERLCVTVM
# Summary of the method: as §1
# ETV2 = target: T4, ETV2 (Homo sapiens, UniProt O00321 1-342); settings: protein: recombinant; tags: N-terminal GST; dsDNA, one strand shown
# T4 sequence: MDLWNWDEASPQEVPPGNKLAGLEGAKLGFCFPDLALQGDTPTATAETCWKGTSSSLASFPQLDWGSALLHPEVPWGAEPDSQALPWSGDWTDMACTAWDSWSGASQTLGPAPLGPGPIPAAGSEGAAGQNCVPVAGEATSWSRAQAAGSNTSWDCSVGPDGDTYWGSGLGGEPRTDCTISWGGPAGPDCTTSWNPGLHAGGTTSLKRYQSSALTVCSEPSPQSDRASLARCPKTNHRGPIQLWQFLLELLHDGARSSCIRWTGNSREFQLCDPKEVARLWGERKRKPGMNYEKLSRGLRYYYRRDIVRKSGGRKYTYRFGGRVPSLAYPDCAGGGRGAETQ
# Summary of the method: as §1
# ELF3 = target: T5, ELF3 (Homo sapiens, UniProt P78545 1-371); settings: protein: recombinant; tags: N-terminal GST; dsDNA, one strand shown
# T5 sequence: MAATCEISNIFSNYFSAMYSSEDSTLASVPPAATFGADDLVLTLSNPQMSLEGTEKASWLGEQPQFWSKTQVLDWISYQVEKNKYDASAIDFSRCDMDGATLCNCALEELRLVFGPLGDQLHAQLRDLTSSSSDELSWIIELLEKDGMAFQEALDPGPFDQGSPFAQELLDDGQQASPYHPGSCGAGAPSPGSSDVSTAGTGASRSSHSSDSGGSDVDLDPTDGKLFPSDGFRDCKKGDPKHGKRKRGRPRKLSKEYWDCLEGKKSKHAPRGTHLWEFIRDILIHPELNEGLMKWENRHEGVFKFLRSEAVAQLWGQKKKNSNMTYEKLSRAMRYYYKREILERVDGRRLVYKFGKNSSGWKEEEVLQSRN
# Summary of the method: as §1
# CRX = CRX (Homo sapiens, UniProt O43186 1-299); settings: protein: recombinant; tags: N-terminal GST; dsDNA, one strand shown
# CRX, sequence (O43186 whole entry): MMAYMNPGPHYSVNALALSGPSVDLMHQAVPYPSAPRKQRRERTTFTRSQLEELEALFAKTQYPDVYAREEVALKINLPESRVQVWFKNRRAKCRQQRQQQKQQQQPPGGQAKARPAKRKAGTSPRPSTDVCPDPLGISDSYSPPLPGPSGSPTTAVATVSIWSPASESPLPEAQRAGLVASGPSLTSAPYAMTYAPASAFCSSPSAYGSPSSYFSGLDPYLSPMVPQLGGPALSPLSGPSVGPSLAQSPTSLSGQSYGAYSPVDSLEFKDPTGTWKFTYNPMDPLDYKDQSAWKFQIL
# Summary of the method: as §1
# ETV1 = ETV1 (Homo sapiens, UniProt P50549 1-477); settings: protein: recombinant; tags: N-terminal GST; dsDNA, one strand shown
# ETV1, sequence (P50549 whole entry): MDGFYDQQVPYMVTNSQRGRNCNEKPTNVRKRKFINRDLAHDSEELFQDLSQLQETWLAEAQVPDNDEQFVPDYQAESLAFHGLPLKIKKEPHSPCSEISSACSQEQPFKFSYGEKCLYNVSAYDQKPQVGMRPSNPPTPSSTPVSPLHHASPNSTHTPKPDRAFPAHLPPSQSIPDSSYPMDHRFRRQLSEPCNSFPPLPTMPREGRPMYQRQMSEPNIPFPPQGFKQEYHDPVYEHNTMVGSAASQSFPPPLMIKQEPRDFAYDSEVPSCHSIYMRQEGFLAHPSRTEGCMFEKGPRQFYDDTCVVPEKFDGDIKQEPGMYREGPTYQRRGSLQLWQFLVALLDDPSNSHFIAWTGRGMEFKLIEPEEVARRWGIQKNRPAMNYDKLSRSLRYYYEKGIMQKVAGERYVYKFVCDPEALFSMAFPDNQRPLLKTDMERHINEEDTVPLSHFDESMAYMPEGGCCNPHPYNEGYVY
# Summary of the method: as §1
# ERF = target: T6, ERF (Homo sapiens, UniProt P50548 1-548); settings: protein: recombinant; tags: N-terminal GST; dsDNA, one strand shown
# T6 sequence: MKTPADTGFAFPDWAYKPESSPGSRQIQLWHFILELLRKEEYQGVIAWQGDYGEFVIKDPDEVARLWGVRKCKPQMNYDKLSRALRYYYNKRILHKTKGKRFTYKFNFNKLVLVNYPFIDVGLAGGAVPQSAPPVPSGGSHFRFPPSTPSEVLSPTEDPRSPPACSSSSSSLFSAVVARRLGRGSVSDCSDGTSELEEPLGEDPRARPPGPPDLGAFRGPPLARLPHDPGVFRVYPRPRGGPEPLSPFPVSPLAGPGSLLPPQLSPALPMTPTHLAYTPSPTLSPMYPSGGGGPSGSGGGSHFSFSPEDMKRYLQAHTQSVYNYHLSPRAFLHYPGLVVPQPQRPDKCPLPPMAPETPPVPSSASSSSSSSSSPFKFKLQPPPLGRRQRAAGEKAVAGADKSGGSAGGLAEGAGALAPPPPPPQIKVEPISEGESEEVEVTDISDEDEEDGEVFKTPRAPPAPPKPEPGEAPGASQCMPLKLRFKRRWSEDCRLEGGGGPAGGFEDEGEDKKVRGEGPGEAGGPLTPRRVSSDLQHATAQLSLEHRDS
# Summary of the method: as §1
# ETV3L = target: T7, ETV3L (Homo sapiens, UniProt Q6ZN32 1-361); settings: protein: recombinant; tags: N-terminal GST; dsDNA, one strand shown
# T7 sequence: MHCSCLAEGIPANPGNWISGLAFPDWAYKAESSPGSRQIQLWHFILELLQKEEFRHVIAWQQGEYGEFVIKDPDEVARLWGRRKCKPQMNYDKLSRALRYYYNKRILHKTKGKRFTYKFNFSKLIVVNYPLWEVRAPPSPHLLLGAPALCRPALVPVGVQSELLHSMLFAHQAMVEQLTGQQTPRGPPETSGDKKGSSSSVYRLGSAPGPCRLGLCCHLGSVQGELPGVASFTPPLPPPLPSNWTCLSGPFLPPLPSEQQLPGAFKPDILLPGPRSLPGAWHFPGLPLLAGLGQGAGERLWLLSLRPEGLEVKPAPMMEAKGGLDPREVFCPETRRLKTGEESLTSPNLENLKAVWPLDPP
# Summary of the method: as §1
# ETS2 = target: T8, ETS2 (Homo sapiens, UniProt P15036 1-469); settings: protein: recombinant; tags: N-terminal GST; dsDNA, one strand shown
# T8 sequence: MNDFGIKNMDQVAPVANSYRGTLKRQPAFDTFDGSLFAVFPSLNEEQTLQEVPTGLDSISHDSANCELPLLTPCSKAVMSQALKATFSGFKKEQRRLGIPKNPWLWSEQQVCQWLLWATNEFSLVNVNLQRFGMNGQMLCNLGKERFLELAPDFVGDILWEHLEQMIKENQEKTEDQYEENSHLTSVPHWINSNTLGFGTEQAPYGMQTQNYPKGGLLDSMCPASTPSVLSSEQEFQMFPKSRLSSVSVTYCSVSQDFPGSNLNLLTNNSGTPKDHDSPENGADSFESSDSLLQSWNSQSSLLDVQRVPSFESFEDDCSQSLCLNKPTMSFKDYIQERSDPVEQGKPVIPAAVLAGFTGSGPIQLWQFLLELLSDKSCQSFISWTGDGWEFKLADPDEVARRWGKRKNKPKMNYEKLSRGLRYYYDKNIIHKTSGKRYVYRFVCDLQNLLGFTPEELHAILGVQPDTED
# Summary of the method: as §1
# SPDEF = target: T9, SPDEF (Homo sapiens, UniProt O95238 1-335); settings: protein: recombinant; tags: N-terminal GST; dsDNA, one strand shown
# T9 sequence: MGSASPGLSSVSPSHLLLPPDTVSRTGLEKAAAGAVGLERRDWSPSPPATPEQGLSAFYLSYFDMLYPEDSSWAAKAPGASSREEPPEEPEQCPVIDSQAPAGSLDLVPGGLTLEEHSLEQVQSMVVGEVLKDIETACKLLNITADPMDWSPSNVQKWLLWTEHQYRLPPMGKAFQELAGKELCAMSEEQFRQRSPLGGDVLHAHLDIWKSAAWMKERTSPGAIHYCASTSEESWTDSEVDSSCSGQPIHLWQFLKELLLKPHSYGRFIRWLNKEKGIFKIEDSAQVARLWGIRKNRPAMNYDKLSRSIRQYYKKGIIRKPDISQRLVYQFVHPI
# Summary of the method: as §1
# ETV7 = target: T10, ETV7 (Homo sapiens, UniProt Q9Y603 1-341); settings: protein: recombinant; tags: N-terminal GST; dsDNA, one strand shown
# T10 sequence: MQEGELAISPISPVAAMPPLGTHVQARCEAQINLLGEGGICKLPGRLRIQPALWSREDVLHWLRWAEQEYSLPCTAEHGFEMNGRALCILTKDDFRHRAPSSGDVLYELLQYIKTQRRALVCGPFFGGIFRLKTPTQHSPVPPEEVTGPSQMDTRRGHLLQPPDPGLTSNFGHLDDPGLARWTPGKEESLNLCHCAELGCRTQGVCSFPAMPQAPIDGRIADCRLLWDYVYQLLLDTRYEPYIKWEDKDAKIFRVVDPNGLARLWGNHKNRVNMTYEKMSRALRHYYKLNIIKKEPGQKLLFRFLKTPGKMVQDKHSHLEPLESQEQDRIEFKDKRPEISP
# Summary of the method: as §1
# ELF5 = target: T11, ELF5 (Homo sapiens, UniProt Q9UKW6-2 1-255); settings: protein: recombinant; tags: N-terminal GST; dsDNA, one strand shown
# T11 sequence: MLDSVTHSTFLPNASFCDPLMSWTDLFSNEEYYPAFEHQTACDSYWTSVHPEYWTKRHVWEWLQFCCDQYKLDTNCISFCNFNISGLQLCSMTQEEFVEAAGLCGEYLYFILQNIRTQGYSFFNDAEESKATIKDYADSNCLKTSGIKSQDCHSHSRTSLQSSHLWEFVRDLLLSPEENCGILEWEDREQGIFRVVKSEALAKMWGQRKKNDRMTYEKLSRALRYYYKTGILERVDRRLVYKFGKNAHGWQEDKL
# Summary of the method: as §1
# ETV3 = target: T12, ETV3 (Homo sapiens, UniProt P41162-2 1-143); settings: protein: recombinant; tags: N-terminal GST; dsDNA, one strand shown
# T12 sequence: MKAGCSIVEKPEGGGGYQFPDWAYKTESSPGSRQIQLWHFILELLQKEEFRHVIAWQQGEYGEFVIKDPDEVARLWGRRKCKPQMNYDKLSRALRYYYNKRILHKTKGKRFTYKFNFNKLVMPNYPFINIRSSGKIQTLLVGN
# Summary of the method: as §1
# ETV6 = ETV6 (Homo sapiens, UniProt P41212 1-452); settings: protein: recombinant; tags: N-terminal GST; dsDNA, one strand shown
# ETV6, sequence (P41212 whole entry): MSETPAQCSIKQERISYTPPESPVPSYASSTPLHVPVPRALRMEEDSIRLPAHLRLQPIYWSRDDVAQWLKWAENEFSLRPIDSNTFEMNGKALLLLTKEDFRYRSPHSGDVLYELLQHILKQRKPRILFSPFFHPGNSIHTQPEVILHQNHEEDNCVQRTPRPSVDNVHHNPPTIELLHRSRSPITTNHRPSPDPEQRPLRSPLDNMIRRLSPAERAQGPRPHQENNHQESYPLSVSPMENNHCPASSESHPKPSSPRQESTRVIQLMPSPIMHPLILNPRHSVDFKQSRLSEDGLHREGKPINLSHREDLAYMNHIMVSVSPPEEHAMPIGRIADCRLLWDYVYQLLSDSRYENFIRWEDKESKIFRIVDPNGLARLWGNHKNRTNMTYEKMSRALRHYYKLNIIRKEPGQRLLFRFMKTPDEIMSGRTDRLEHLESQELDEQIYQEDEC
# Summary of the method: as §1
sequence,measurement,setting,value
TTTATT,binding signal,FEV,"1.29 fold enrichment (6-mer frequency, TF over GST control)"
same,binding signal,ETV5,"1.29 fold enrichment (6-mer frequency, TF over GST control)"
same,binding signal,HSF1,"1.46 fold enrichment (6-mer frequency, TF over GST control)"
same,binding signal,SPIC,"1.25 fold enrichment (6-mer frequency, TF over GST control)"
same,binding signal,ELF4,"1.3 fold enrichment (6-mer frequency, TF over GST control)"
same,binding signal,ELK4,"1.27 fold enrichment (6-mer frequency, TF over GST control)"
same,binding signal,ETV2,"1.29 fold enrichment (6-mer frequency, TF over GST control)"
same,binding signal,ELF3,"1.29 fold enrichment (6-mer frequency, TF over GST control)"
same,binding signal,CRX,"1.93 fold enrichment (6-mer frequency, TF over GST control)"
same,binding signal,ETV1,"1.27 fold enrichment (6-mer frequency, TF over GST control)"
same,binding signal,ERF,"1.21 fold enrichment (6-mer frequency, TF over GST control)"
same,binding signal,ETV3L,"1.44 fold enrichment (6-mer frequency, TF over GST control)"
same,binding signal,ETS2,"1.21 fold enrichment (6-mer frequency, TF over GST control)"
same,binding signal,SPDEF,"1.2 fold enrichment (6-mer frequency, TF over GST control)"
same,binding signal,ETV7,"1.31 fold enrichment (6-mer frequency, TF over GST control)"
same,binding signal,ELF5,"1.24 fold enrichment (6-mer frequency, TF over GST control)"
same,binding signal,ETV3,"1.33 fold enrichment (6-mer frequency, TF over GST control)"
same,binding signal,ETV6,"1.28 fold enrichment (6-mer frequency, TF over GST control)"
